SNCA viab count: cell viability loss counter-screen; 0.12% of 150,000 active; HEK-293-SNCA-luc viability, GF-AFC fluorescence, 24 h; Potency, µM (series often up to 57.1 µM), without a hit: top-dose activity change, negative = cytotoxicity, usual class: cytotoxic;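 also: potency is read from the fitted curve at half-maximal effect; 0% = DMSO-treated cells and -100% = medium-only wells without cells; nearly all actives have a fitted effect of over 30% in size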
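HEK-293-SNCA-luc cells (1500/well) plated 24 h, then exposed 24 h to a dilution series; GF-AFC added 30 min at 37C, fluorescence 405/540 nm; normalised to medium-only and DMSO wells, Hill fit.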
SNCA expr inh: reduces expression of the alpha-synuclein gene; HEK-293 SNCA-luciferase knock-in, luminescence, 24 h; Potency, µM (titrated, usually from 57.2 µM), for inactives: at the top dose activity change, negative = inhibition, hits mostly inhibitors; 0.17% of 140,000 active; AID 1671194;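 also: potency is read from the fitted curve at half-maximal effect; plate controls were DMSO cells for no effect and cell-free wells for full effect; nearly all actives have a fitted effect of over 45% in size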
KDM5B inhibitor: blocks human KDM5B histone demethylase activity. 2.6% of 220,000 active. Q9UGL1. Potency, µM (series often up to 57.7 µM), hits mostly inhibitors. KDM5B demethylase, FDH-coupled NADH fluorescence (FDH is formaldehyde dehydrogenase); also: potency is read from the fitted curve at half-maximal effect; 0% is about no effect; nearly all actives have a fitted effect of over 70% in size
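Coupled FDH/NAD⁺ fluorescence readout. KDM5BΔAP 200 nM final; compound titration, 10 min RT preincubation; substrate mix 12.5 µM H3K4me3, 25 µM 2-OG, 50 µM Fe(II), 100 µM ascorbate, 0.25 mM NAD⁺, 0.25 U/mL FDH; ΔRFU over 30 min.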
IP6K1 inhibitor: blocks human inositol hexakisphosphate kinase 1; 0.81% of 140,000 active; IP6K1 kinase, ADP-Glo luminescence, 2 h; active compounds read low; activity change, % (series mostly up to about 58 µM); Q92551; in the data active = activity change below about -25%; also: % is scaled to controls: 0 for no effect and ±100 for the full control effect
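ADP-Glo luminescence measures ADP made by human IP6K1 during a 2 h RT reaction with ATP/IP6 (mix at 1.3 mM/130 uM); top library doses 57.5 and 19.1 uM final.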
Active calls of the source: *; [ ] = another dose, or the depositor's remark. Most compounds without a hit are left out; they make up all but 2.8% or so of the library. Unless noted, calls follow the shape of the dose curve; as a rule, active = well fitted curve in the direction sought with a large enough effect; inconclusive = small, poorly fitted or top-dose-only effect, or another doubt; inactive = no such curve, though single readings can be large; an effect the other way counts as inactive or inconclusive.

For Cc1cccc(CCNC(=O)c2noc(-c3ccc4c(c3)OCO4)n2)c1 the results were SNCA viab count 5.9%, SNCA expr inh -9.7%, KDM5B inhibitor 31.6µM* and IP6K1 inhibitor 0.0.
Screening COc1cccc(CN2CC[C@H]3C(=O)NCCCCCCN(Cc4ccncc4)[C@@H]3C2)n1 returned SNCA viab count -0.3%, SNCA expr inh -13.8%, KDM5B inhibitor 20µM* and IP6K1 inhibitor 11.2.
Screening CCCCCCCCc1ccc(-c2ccc(C(=O)OC(C)C(=O)OC(C)C)cc2)cc1 (stereo not drawn) returned KDM5B inhibitor inactive.
`COCCNC(=O)Cc1csc2nc(C)c(-c3cc(C)n(-c4ccccc4F)n3)c(=O)n12` gave SNCA viab count 2.5%, SNCA expr inh 5.8%, KDM5B inhibitor 28.2µM* and IP6K1 inhibitor 19.2.
Screening CC(C)(CNC(=S)Nc1cccc(C(F)(F)F)c1)N1CCCCC1 returned KDM5B inhibitor inactive.
COc1cc(Nc2nc3ccccc3nc2C(=O)OC(C)C)cc(OC)c1 was read as KDM5B inhibitor inactive.
Cn1cc(CN2CCNc3cnc(-c4ccccc4)cc3C2)cn1 was read as SNCA viab count -7.4%[87.6 µM], SNCA expr inh -28.1%[87.6 µM], KDM5B inhibitor 28.2µM* and IP6K1 inhibitor -21.4.
Cn1ncc(N2CCOC(CCNc3cnc4ccccc4n3)C2)cc1=O (stereo not drawn) was read as SNCA viab count 3.8%, SNCA expr inh 23.9%, KDM5B inhibitor 31.6µM* and IP6K1 inhibitor -14.9.
`COc1cccc(-c2cc(C(=O)N(C)C)c3cnn(C)c3n2)c1` gave IP6K1 inhibitor 1.3.
Cc1cc(Br)ccc1NC(=O)Cn1cnc2c1c(=O)n(C)c(=O)n2C was read as KDM5B inhibitor inactive.
For COCCCNC(=O)C1(CCO)CCN(c2ncccn2)C1 (stereo not drawn) the results were SNCA viab count -4.3%, SNCA expr inh -19.0%, KDM5B inhibitor inconclusive and IP6K1 inhibitor -2.1.
For O=C(c1ncn[nH]1)N1C[C@@H](COCC2CC2)[C@H](c2ccccn2)C1 the results were SNCA viab count -24.1%, SNCA expr inh 0.794µM*, KDM5B inhibitor inactive and IP6K1 inhibitor 1.9.
Screening COC(=O)c1ccccc1NC(=O)Cn1cccc1-c1nc(-c2ccccc2)no1 returned SNCA viab count -10.6%, SNCA expr inh -20.6%, KDM5B inhibitor 28.2µM* and IP6K1 inhibitor -9.3.
For CCn1cc(CN(C)C(=O)c2cc(-c3ccc(OC)cc3)cn2CC)c(C)n1 the results were SNCA viab count -3.6%, SNCA expr inh 52.6%, KDM5B inhibitor inactive and IP6K1 inhibitor 8.9.
COc1ccc([S+](=O)([O-])c2nnn3c2nc(NCc2ccncc2)c2ccccc23)cc1 was read as SNCA viab count -4.5%, SNCA expr inh 33.4%, KDM5B inhibitor inconclusive and IP6K1 inhibitor 7.6.
Screening COCCNC(=O)C[C@@H]1c2nc(-c3ccccc3)sc2C[C@@H]2[C@](C)(CO)[C@H](O)CC[C@]21C returned SNCA viab count 4.2%, SNCA expr inh 1.2%, KDM5B inhibitor 28.2µM* and IP6K1 inhibitor -13.3.
`O=C(NCc1cccc(F)c1)c1nc2c(o1)CCN(Cc1cccc(Cl)c1)CC2` gave SNCA viab count -21.1%[87.6 µM], SNCA expr inh -18.4%[87.6 µM], KDM5B inhibitor 35.5µM* and IP6K1 inhibitor 7.2.
COC(=O)[C@@H]1Cc2nc[nH]c2CN1Cc1ccc(OC)c2ccccc12 was read as SNCA viab count -0.6%[87.6 µM], SNCA expr inh -9.9%[87.6 µM], KDM5B inhibitor 31.6µM* and IP6K1 inhibitor 18.4.
For CCn1ncc(NC(=O)Cn2ncc3cc(-c4ccc(N(C)C)cc4)ccc32)n1 the results were SNCA viab count -4.1%, SNCA expr inh -4.6%, KDM5B inhibitor 14.1µM* and IP6K1 inhibitor 9.6.
`CCOCCNC(=O)c1c(C)noc1-c1ccc(OC)cc1` gave SNCA viab count 1.6%, SNCA expr inh 3.9%, KDM5B inhibitor inactive and IP6K1 inhibitor 14.3.
Cc1cc(Cl)ccc1OC(=O)/C(C#N)=C/c1ccc(Cl)cc1 was read as KDM5B inhibitor inactive.
CCOCCNC(=O)c1cc(-c2cccc(OC)c2)nc2c1cnn2C was read as IP6K1 inhibitor -13.8.
